# Target: PEG-3 (UniProt Q6IN02)
# Assay: GAPDH versus PEG-3 reporter suppression – cell-based, luminescence, counter-screen for PEG-3 promoter inhibitor project, SAR follow-up (AID 651551)
# Details: HeLa PEG-Prom / GAPDH luciferase reporter, 6 or 24 h, run 2, 6 h; at 99 µM (top of the series)
row,Structure (SMILES),inhibition % (higher = more inhibition)
1,CCn1nc(C(=O)Nc2nc(-c3ccccn3)cs2)c2ccccc2c1=O,39.9%
2,Cc1ccc(Cl)cc1Nc1nc(-c2sc(NC(=O)c3ccco3)nc2C)cs1,37%
3,O=C(Nc1nccs1)c1nn(-c2ccccc2)c(=O)c2ccccc12,28.7%
4,CCCn1nc(C(=O)Nc2nc(-c3ccccn3)cs2)c2ccccc2c1=O,44.6%
5,Cc1cc(NC(=O)c2cccc(C)c2C)n(-c2nc3ccccc3[nH]2)n1,16.4%
6,Cc1cc(NC(=O)c2ccccc2C(F)(F)F)n(-c2nc3ccccc3[nH]2)n1,88.2%
7,Cc1nc(NC(=O)c2ccccc2)sc1-c1csc(Nc2cccc(Cl)c2C)n1,32.8%
8,COc1ccc(-n2nc(C(=O)NCC(=O)Nc3ccc(OC)c(OC)c3)c3ccccc3c2=O)cc1,13.5%
9,COc1ccc(-n2nc(C(=O)NCC(=O)Nc3cccc(OC)c3)c3ccccc3c2=O)cc1,2.47%
10,Cc1cc(NC(=O)c2ccccc2)n(-c2nc3ccccc3[nH]2)n1,17.6%
11,Cc1nc(NC(=O)c2ccccc2)sc1-c1csc(Nc2ccccc2Cl)n1,7.99%
12,O=C(Nc1nc(-c2ccccc2)cs1)c1nn(-c2ccccc2)c(=O)c2ccccc12,3.85%
13,O=C(Nc1nc2ccccc2s1)c1nn(-c2ccccc2)c(=O)c2ccccc12,-4.43%
14,Cc1cc(NC(=O)c2ccccc2C)n(-c2nc3ccccc3[nH]2)n1,41.1%
15,CCn1cc(C(=O)NCc2ccco2)c(=O)c2cc(S(=O)(=O)N3CCCC3)ccc21,-0.291%
16,COc1ccc(Cl)cc1Nc1nc(-c2sc(NC(=O)c3ccccc3)nc2C)cs1,42.5%
17,Cc1nc(NC(=O)c2ccccc2)sc1-c1csc(Nc2ccccc2)n1,5.23%
18,CCCn1nc(C(=O)Nc2nc(-c3ccncc3)cs2)c2ccccc2c1=O,7.03%
19,COc1ccccc1Nc1nc(-c2sc(NC(=O)c3ccco3)nc2C)cs1,-0.291%
20,Cc1cc(NC(=O)c2ccccc2)n(-c2nc3ccccc3n2C)n1,38.3%
21,COc1ccc(-n2nc(C(=O)NCC(=O)Nc3cc(OC)c(OC)c(OC)c3)c3ccccc3c2=O)cc1OC,9.37%
22,CCCn1nc(C(=O)Nc2nc3ccccc3s2)c2ccccc2c1=O,21.8%
23,COCCCNC(=O)c1ccc(Cn2c(=O)c3ccccc3n(Cc3ccccc3C#N)c2=O)cc1,23.2%

# Source: PubChem BioAssay AID651551 (Sanford-Burnham Center for Chemical Genomics, 2012)
